# Compound activity deposited in PubChem by several laboratories.
# Most compounds without a hit are left out; they make up all but 22% or so of the library.
# E-sel TNF inh = blocks E-selectin expression induced by TNF alpha; HUVEC TNFa-induced E-selectin immunofluorescence, high content; inhibition, % at 2 µM; actives 0.71% (n = 120,000);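 active = inhibition above the batch mean plus 3 SD, and confirmed as a hit on visual image review, cut at about 43% in these data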;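 also: 0% = TNF-stimulated DMSO wells and 100% = unstimulated control wells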
# CYP2C9 inhib = human CYP2C9 inhibition | P11712 | CYP2C9 Supersomes, luciferin-H conversion, luminescence | inhibition, % at 5 µM | actives 20% (n = 96,000) | AID 777;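 active = blocking of liver enzyme CYP2C9 beyond about 50% at 5 µM, limit read from the data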
# Target sequence (P11712 whole entry, looked up): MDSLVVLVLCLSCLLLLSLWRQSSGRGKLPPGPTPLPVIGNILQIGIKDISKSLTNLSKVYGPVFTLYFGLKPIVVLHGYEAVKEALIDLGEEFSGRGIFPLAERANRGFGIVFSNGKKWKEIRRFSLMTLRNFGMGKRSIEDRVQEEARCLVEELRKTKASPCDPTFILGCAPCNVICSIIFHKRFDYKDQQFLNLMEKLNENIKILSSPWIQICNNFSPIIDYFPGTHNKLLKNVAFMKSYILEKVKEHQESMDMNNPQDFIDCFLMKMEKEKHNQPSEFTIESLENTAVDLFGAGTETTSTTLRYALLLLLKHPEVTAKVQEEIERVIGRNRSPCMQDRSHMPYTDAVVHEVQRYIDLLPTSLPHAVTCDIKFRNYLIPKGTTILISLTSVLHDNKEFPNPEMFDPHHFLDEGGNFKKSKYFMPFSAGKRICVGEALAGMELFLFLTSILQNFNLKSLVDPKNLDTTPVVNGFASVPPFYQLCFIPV
# F-actin modifier = modifiers of cytoskeleton assembly; HUVEC TNFa F-actin phalloidin imaging, high content; inhibition, % at 2 µM; actives 0.18% (n = 91,000); AID 836;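 active = inhibition above the batch mean plus 3 SD and confirmed as a hit by visual image inspection, cut at about 30% in these data, passing the limit was not always enough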
# CYP2C19 inh = blocks human cytochrome P450 2C19. CYP2C19 Supersomes, luciferin-H EGE luminescence, 30 min. P33261. actives 21% (n = 96,000). inhibition, % at 5 µM. AID 778;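 active = CYP2C19 inhibition above a set limit at 5 µM in the primary screen, cut at about 50% in these data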;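 also: plate controls were negative control wells for no effect and 2.5 mM tranylcypromine positive control for full effect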
# CYP2C19 act = cytochrome P450 2C19 (human) activation. activation factor at 5 µM. 96,000 tested, under 10 active. recombinant CYP2C19, luciferin-H EGE luminescence; hits give high values; 0 = fully inhibited enzyme, 1 = untreated enzyme. P33261;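 active = activation factor of at least 2 at 5 µM in the primary screen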;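 also: 0 = wells with 2.5 mM tranylcypromine and 1 = vehicle-only wells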
# CYP2C9 act = increases human cytochrome P450 2C9 activity | activation factor at 5 µM | recombinant CYP2C9, luciferin-H conversion, luminescence; hits give high values; factor 1 = untreated enzyme, 0 = blocked | actives 1.4% (n = 96,000);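 active = activation factor of 2 or more for CYP2C9 at a 5 µM dose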;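 also: 0 = sulfaphenazole-blocked wells and 1 = vehicle-only wells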
# Starred values were filed as active, the others as inactive; . = no result shown.
SMILES,E-sel TNF inh,CYP2C9 inhib,F-actin modifier,CYP2C19 inh,CYP2C19 act,CYP2C9 act
Cn1nc(-c2ccc(Cl)cc2)c2cc(C(=O)NCCCN3CCCC3)sc21,12,-3,-6,-6,1.1,1
CCN(CC)c1ccc(/C=C/C(=O)c2cccnc2)cc1,-25,.,.,.,.,.
Cn1c(Cc2ccccc2)nnc1SCCC(=O)Nc1ccccc1,3,35,0,3,1,0.7
COc1ccccc1CNC(=O)C1CCCN1S(=O)(=O)c1cccc2cccnc12 (stereo not drawn),-1,11,22,83*,0.2,0.9
CCOC(=O)c1ccc(N/C=C/C(=O)c2ccc(OC)c(OC)c2)cc1,-54,-59,13,8,0.9,1.6
CCN(C(=O)CSc1ccc2ccccc2n1)C1CCS(=O)(=O)C1 (stereo not drawn),-9,.,.,.,.,.
COc1ccc(C)cc1NC(=O)C1CC(=O)OC12CCCCC2 (stereo not drawn),9,3,-9,78*,0.2,1
[O-][n+]1c2c(nn1-c1ccccc1Cl)-c1nonc1CC2,-22,-15,-3,8,0.9,1.1
O=C(CN(c1ccc(F)cc1)S(=O)(=O)c1ccccc1)NCc1ccco1,-6,73*,-10,51*,0.5,0.3
CCCOc1ccc2ccccc2c1/C=N/n1cnnc1,-10,57*,-4,60*,0.4,0.4
CCOc1ccccc1CN(Cc1ccco1)S(=O)(=O)c1ccc(-n2cnnn2)c(OC)c1,10,68*,-17,94*,0.1,0.3
O=C(NCc1ccc2c(c1)OCO2)C1CC(=O)N(C2CCCC2)C1 (stereo not drawn),-5,22,-16,1,1,0.8
CCCn1c(=O)[nH]c2ccccc21,1,-33,14,-6,1.1,1.3
COc1cccc(NC(=O)CCCn2c(=O)[nH]c3ccccc3c2=O)c1,3,72*,10,25,0.8,0.3
COC(=O)c1cc(OC)c(OC)cc1NC(=O)c1oc2ccccc2c1C,-7,.,32*,.,.,.
CCOC(=O)c1[nH]c2ccc(F)cc2c1NC(=O)CN1CCN(C/C=C/c2ccccc2)CC1,-20,59*,-10,52*,0.5,0.4
N#CC(/C(=N/S(=O)(=O)c1cccs1)c1ccccc1)c1nc2ccccc2[nH]1 (stereo not drawn),-14,95*,14,17,0.8,0.1
CCOC(=O)C(=O)NNc1cccc(C)c1C,1,.,.,.,.,.
CCOc1ccc(Cl)cc1CNCCNCC(C)O (stereo not drawn),-11,-5,8,-13,1.1,1
Cc1ccc(NC(=O)Cc2nc(CCl)cs2)cc1,-22,.,.,.,.,.
CC(=O)Oc1ccc(-c2nc(-c3cccnc3)no2)cc1,-5,86*,24,95*,0.1,0.1
Cc1ccc(-c2n[nH]c(=O)c3ccccc23)cc1N,-8,23,-7,68*,0.3,0.8
Cc1ccc(N2OC3C(=O)NC(=O)C3C2c2ccco2)cc1 (stereo not drawn),-4,0,.,20,0.8,1
OC1(c2ccc(F)cc2)CCN(Cc2nnnn2Cc2cccs2)CC1,1,60*,46,75*,0.3,0.4
COc1ccnc(NCc2ccc(Cl)cc2)c1C#N,30,30,25,100*,0,0.7
SMILES,E-sel TNF inh,CYP2C9 inhib,F-actin modifier,CYP2C19 inh,CYP2C19 act,CYP2C9 act
COc1ccc(CC(=O)Nc2cc(C)c3c(=O)oc4ccccc4c3n2)cc1,.,12,.,-1,1,0.9
O=S(=O)(NCC1CCCO1)c1cc(Cl)ccc1Br (stereo not drawn),-35,-59,15,30,0.7,1.6
CCOC(=O)C(C)CC(C)C(=O)N1CCOCCOCCN(C(=O)C(C)CC(C)C(=O)OCC)CCOCC1 (stereo not drawn),-7,8,-3,10,0.9,0.9
CCOC(=O)c1c(N)sc(C(=O)OC)c1C,-23,.,.,.,.,.
Cc1ccc(C(=O)NCCCn2ccnc2)o1,24,28,2,72*,0.3,0.7
Cc1ccc(-n2c(C)cc(C(=O)COC(=O)c3c(C)noc3C)c2C)cc1,2,20,12,10,0.9,0.8
O=C(CSc1cn(Cc2ccccc2)c2ccccc12)NCc1ccc(F)cc1,0,.,.,.,.,.
Cc1ccc(-c2cc(C(=O)Nc3c(C#N)cnn3C)no2)cc1,9,56*,-7,-15,1.2,0.4
COc1ccc([N+](=O)[O-])cc1NC(=O)CCN1CCN(c2ccccc2OC)CC1,2,.,.,.,.,.
CC(=O)N[C@@H](Cc1c[nH]c2ccccc12)C(=O)OCC(=O)Nc1ccc(Cl)c(S(=O)(=O)N(C)C)c1,62*,.,.,.,.,.
